A short description of experiment [1]: P. berghei load reduction in hepatocytes – cell-based, HepG2, luciferase luminescence, HepG2 viability, primary screen (AID 624349; in the data active = parasite load remaining mostly below about 12%, no sharp cut-off; inactive = mostly above about 10%;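 also: 100% = mean of DMSO negative control wells on the same plate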). The settings on record: P. berghei liver stage in HepG2, luciferase luminescence, concentration not given here; parasite load remaining: stronger effect = lower value; viability: measured here: HepG2 viability without parasites.
Experiment [2] can be described thus: Wnt pathway potentiators raising nuclear beta-catenin – imaging, WNT3A-conditioned medium, mouse C2C12, NPC library, primary screen (AID 1117326; in the data active = nuclear beta-catenin stimulation mostly above about 4.2%, no sharp cut-off; inactive = mostly below about 10%). The settings on record: stronger effect = higher value.
Experiment [3] in a line: stimulators of insulin release from INS-1E, primary screen, cell-based, 5 mM glucose, NPC library (AID 1117329;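 active = compound raises insulin release from rat beta cells at 5 mM glucose, no numeric limit stated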). As to conditions: rat INS-1E insulin secretion, at 10 µM, stronger effect = higher value.
Experiment [4] can be described thus: growth inhibition of GSK3B-pretreated HCT116 cells – cell-based, CellTiter-Glo, 0.2 to 20 µM (AID 1117336;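 active = compounds lowering colon cancer cell viability after pretreatment blocking the GSK3B kinase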). As to conditions: HCT116 viability after GSK3B inhibitor, at 20 µM, stronger effect = higher value. A general note: In ATP-based viability assays light output follows the ATP content of the culture.
Experiment [5] in a line: inhibition of endothelial tube formation, primary screen, imaging, VEGF stimulated, CD31 staining, tube area, NPC library (AID 1117340;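 active = compound that reduces growth-factor-driven endothelial tube area in a mixed cell culture, no cutoff stated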). The settings on record: VEGF-stimulated ADSC/ECFC co-culture, at 10 µM, stronger effect = higher value.
The nature of experiment [6]: GLP1 release stimulators, primary, NCI-H716, NPC library (AID 1117341;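 active = compound raises GLP1 secretion from the human gut endocrine cells, with no numeric limit stated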). As to conditions: NCI-H716 cells, at 10 µM, stronger effect = higher value.
A short description of experiment [7]: HCT116 colon cancer cell growth inhibition, primary screen, CellTiter-Glo luminescence, NPC library (AID 1117342;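 active = compounds that lower survival of HCT116 colon cancer cells in the luminescence readout, no numeric limit stated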). The settings on record: at 20 µM (top of the series).
A short description of experiment [8]: reduced SW480 viability measured with CellTiter-Glo, NPC library, primary (AID 1117343;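 active = compounds that lower viability of the colon cancer cells in the luminescence readout, with no numeric limit stated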). The settings on record: CellTiter-Glo luminescence; at 20 µM (top of the series) unless noted.
A short description of experiment [9]: NPC library primary testing for decreased DLD-1 cell viability via CellTiter-Glo (AID 1117346;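 active = compounds that lower survival of DLD-1 colon cancer cells in the luminescence readout, no cutoff given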). The settings on record: DLD-1 viability, CellTiter-Glo luminescence; at 20 µM (top of the series).
A short description of experiment [10]: viability loss with induced miR-34 in A549 – imaging, A549 dox-inducible miR-34, nuclei and caspase counts, primary screen (AID 1347080;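 active = compounds whose cell count with miR-34 switched on is under 0.7 times the count with it off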). As to conditions: A549 miR-34 inducible, Hoechst nuclei count, 48 h.
Experiment [11] in a line: MELAS cybrid and Rieske KO viability enhancers – cell-based, MELAS cybrids, Rieske KO mouse fibroblasts, CellTiter-Glo, primary screen (AID 1508586).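 Also: z relative to plate mean and SD of compound and empty wells.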 The settings on record: low glucose.
Experiment [12] can be described thus: galactose survival enhancers in mitochondrial complex I cybrids – cell-based, galactose medium, ATP luminescence, primary screen (AID 1645843;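 active = z-score of at least 1.8 in each of two replicates, scored against plate mean and spread of sample wells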;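 also: positive z means more ATP and so rescue of galactose-driven cybrid death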). The settings on record: complex I mutant cybrid cells, 72 h, stronger effect = higher value.
Experiment [13] in a line: compounds altering viability of human ES cells (AID 493140; call rule not given here;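 also: cells exposed to compounds for four days before counting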). As to conditions: human embryonic stem cell survival screen; stronger effect = higher value.
Where [14] appears, read: stronger effect = lower value, cell number ratio, induced over uninduced.
Setting [15] is: measured here: relative caspase fold change +Dox/-Dox.
The mark [16] stands for this setting: measured here: total cells with miR-34 induction, stronger effect = lower value.
[17] abbreviates: measured here: total cells without miR-34 induction.
Where [18] appears, read: MELAS cybrid survival, CellTiter-Glo 48 h, stronger effect = higher value.
Setting [19] is: Rieske KO mouse fibroblast survival, CellTiter-Glo 72 h.

Values joined by “and” are separate entries in the source; they are usually repeats but may differ in a detail not shown here. Equal entries are not always repeated. Active and inactive are the calls of the source.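 The calls were made as follows, unless noted: active = mean z-score across replicates of 1.96 or higher in either the MELAS or the Rieske mutant cell line; inactive = the rest.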

With `NCCC(O)(P(=O)(O)O)P(=O)(O)O`, the parasite load remaining in experiment [1] was 25.4% (inactive). The viability (as a rule, a read-out of living cells in per cent, often relative to untreated cells) in experiment [1] was determined as 75%. For the same molecule, the nuclear beta-catenin stimulation in [2] (at 10 µM) is 1.8% (inactive); in experiment [2] (stimulation, at 2 µM), -0.1%. Further, the insulin secretion stimulation in experiment [3] is -3.4% (inactive). The viability decrease in experiment [4] is -16% (inactive). For the same molecule, the tube area decrease in experiment [5] was 8.2% (inactive). Also, the GLP1 secretion stimulation in [6] is 1.4% (inactive). Further, in experiment [7], the inhibition of viability was -1.9% (inactive). Besides, the viability decrease (inhibition) was 16.6% (inactive) in experiment [8] and -6.8% (inactive) in [9]. In addition, the fold change was 0.878 (inactive) in experiment [10] (setting [14]) and 1.25 in [10] (setting [15]). Moreover, the cell count in experiment [10] (setting [16]) is 9450; in experiment [10] (setting [17]) it was 10800. In addition, the z-score in [11] (setting [18]) is 0.361 (inactive); in experiment [11] (setting [19]), -0.434; in [12], 0.62 (inactive).

As to `CC(C)NC[C@@H](O)COc1ccc(CC(N)=O)cc1`, the survival in experiment [13] is 2.17 (inactive). Also, in experiment [1], the parasite load remaining was 88.2% (inactive). Further, the viability in [1] came out at 111%. The nuclear beta-catenin stimulation in experiment [2] (at 10 µM) was 0.1% (inactive); in [2] (stimulation, at 2 µM) it was 1.2%. Besides, the insulin secretion stimulation in experiment [3] was -1.9% (inactive). In experiment [4], the viability decrease is -4.35% (inactive). The tube area decrease in experiment [5] was -23.3% (inactive). Besides, the GLP1 secretion stimulation in [6] is 3.3% (inactive). Besides, the inhibition of viability in [7] is 1.1% (inactive). In addition, the viability decrease (inhibition) in experiment [8] is 11.3% (inactive); in [9] it was -7% (inactive). Also, the results for the fold change in experiment [10] (setting [14]) and in experiment [10] (setting [15]) were 0.872 (inactive) and 1.15, respectively. Further, the cell count in experiment [10] (setting [16]) turned out to be 9650; in experiment [10] (setting [17]) it was 11100. Also, the z-score in experiment [11] (setting [18]) was 0.458 (inactive); in [11] (setting [19]) it was -0.0401.

As to `CCOC(=O)/C=C(C)/C=C/C=C(C)/C=C/c1c(C)cc(OC)c(C)c1C`, in [1], the parasite load remaining was 13.4% (inactive). Further, the viability in [1] turned out to be 74%. In addition, the nuclear beta-catenin stimulation in experiment [2] (at 10 µM) was -2.1% (inactive); in [2] (stimulation, at 2 µM), -0.4%. Also, in experiment [3], the insulin secretion stimulation is 2.6% (inactive). In [4], the viability decrease is 62.2% (active). In addition, in [5], the tube area decrease is 3.9% (inactive). Also, the GLP1 secretion stimulation in experiment [6] is -2.9% (inactive). The inhibition of viability in experiment [7] was 59.4% (active). Besides, the viability decrease (inhibition) in experiment [8] was 60.3% (active); in [9], 25.3% (inactive). In addition, the fold change is 0.857 (inactive) in [10] (setting [14]) and 1 in [10] (setting [15]). Further, the cell count in [10] (setting [16]) came to 9250; in [10] (setting [17]), 10800. For the same molecule, the z-score in experiment [11] (setting [18]) was 0.196 (inactive) and -0.0105 (inactive); in experiment [11] (setting [19]), 0.164 and -0.496; in [12], -1.38 (inactive).

As for `C[C@]12CC[C@H]3[C@@H](CCC4=CC(=O)CC[C@@]43C)[C@@H]1CC[C@@H]2C(=O)CO`, the survival in [13] is 2.75 (inactive). In addition, the parasite load remaining in experiment [1] is 95.4% (inactive). The viability in [1] was 96.9%. In addition, the nuclear beta-catenin stimulation was 3.8% (inactive) in experiment [2] (at 10 µM) and 5.6% in [2] (stimulation, at 2 µM). Also, the insulin secretion stimulation in experiment [3] is 0.8% (inactive). Further, in experiment [4], the viability decrease is -35.8% (inactive). The tube area decrease in experiment [5] is 34.3% (inactive). The GLP1 secretion stimulation in [6] was 2.7% (inactive). The inhibition of viability in [7] is 27.8% (inactive). Besides, the viability decrease (inhibition) in experiment [8] is 23.6% (inactive); in experiment [9] it was 8.8% (inactive). Further, the values for the fold change in [10] (setting [14]) and in experiment [10] (setting [15]) were 0.793 (inactive) and 1.3, respectively. Also, the cell count is 7560 in [10] (setting [16]) and 9530 in experiment [10] (setting [17]). For the same molecule, the z-score in experiment [11] (setting [18]) is -0.237 (inactive); in experiment [11] (setting [19]), 0.173.

Regarding `CN(CCCCCCCCCCN(C)C(=O)Oc1cccc([N+](C)(C)C)c1)C(=O)Oc1cccc([N+](C)(C)C)c1`, the parasite load remaining in experiment [1] is 77.5% (inactive). Further, the viability in experiment [1] was determined as 106%. The nuclear beta-catenin stimulation in experiment [2] (at 10 µM) is -0.9% (inactive); in experiment [2] (stimulation, at 2 µM), -0.7%. In addition, the insulin secretion stimulation in experiment [3] is 2.2% (inactive). Also, the viability decrease in experiment [4] is 30.1% (inactive). In addition, the tube area decrease in experiment [5] is -9.4% (inactive). Also, in [6], the GLP1 secretion stimulation was -4.4% (inactive). Besides, the inhibition of viability in [7] was 57.4% (active). Further, the viability decrease (inhibition) in [8] is 39.3% (inactive); in experiment [9], 10.2% (inactive). For the same molecule, the fold change was 0.802 (inactive) in experiment [10] (setting [14]) and 1.05 in experiment [10] (setting [15]). For the same molecule, the cell count in experiment [10] (setting [16]) turned out to be 8660; in [10] (setting [17]), 10800. Also, the values for the z-score in [11] (setting [18]) and in experiment [11] (setting [19]) were -1.21 (inactive) and -0.227, respectively.

The record behind these values is PubChem BioAssay.
